Hits are enriched below; roughly 3.1% of the tested compounds scored in any of these assays.
S16 viability = S16 Schwann cell cytotoxicity; hit rate 0.48% among 43,000; S16 Pmp22-F2sN Schwann cells viability, CellTiter-Glo, 24 h; Potency, µM (highest dose often 57.5 µM), actives largely listed as cytotoxic; also: nearly all actives have a fitted effect of over 65% in size
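Luminescence from CellTiter-Glo, read by CCD camera after a 15 min room-temperature incubation, served as the viability signal. Reporter Schwann cells (S16 Pmp22-F2sN) had been treated with pin-transferred compounds for 24 h at 37C.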
SKOV3 invasion = ovarian cancer metastasis inhibition, 3D TME model; SKOV3ip1-GFP adhesion/invasion on 3D omental model, fluorescence; Potency, µM (series often up to 45.8 µM), most hits filed as inhibitors; hit rate 0.1% among 46,000; AID 1963576; also: nearly all actives have a fitted effect of over 65% in size
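A 3D layer of primary human omental fibroblasts, mesothelial cells, fibronectin and collagen I, grown 48 hr, received SKOV3ip1-GFP cells in serum-free medium plus compounds at 0.36-46 umol/L. After 2 hr RT and 16 hr 37 C, fixed adherent GFP cells were counted; normalized to DMSO and tomatine.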
mTORC1 inh = reduces mTORC1 signaling in Tsc2 and p53 null MEF cells; hit rate 0.78% among 44,000; Tsc2-/- p53-/- MEF, phospho-rpS6 immunofluorescence/PI, 24 h; AID 493208; Potency, µM (top dose mostly 38.3 µM), usual class: inhibitors; also: nearly all actives have a fitted effect of over 50% in size
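Readout is phospho-S6 Alexa 488 signal normalized to PI per well, reported as % active cells with thresholds set from rapamycin (7.5 nM) and DMSO controls. Cells: Tsc2-/-, p53-/- MEFs, 24 hrs compound at 37 C; PI cell number serves as viability.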
PMP22 txn = modulators of PMP22 gene transcription in S16 Schwann cells; S16 Pmp22-F2sN Schwann cells (luciferase reporters placed in the Pmp22 gene), FLuc/NLuc coincidence luminescence, 24 h; Potency, µM (doses to about 57.5 µM), most hits filed as inhibitors; hit rate 2% among 43,000; active = clear falling dose curves in both reporters; inconclusive = both reporters move, but less clearly or upward; inactive = either reporter flat; the % is the NLuc reporter signal
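Luminescent read-out of sequential FLuc and NLuc signals from a reporter embedded in the Pmp22 3' UTR of S16 Schwann cells, taken after 24 h compound exposure at 37C; compounds reducing both signals score as inhibitors of expression.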
p53null 39C tox = p53 null cell cytotoxicity, nonpermissive temperature | hit rate 0.97% among 55,000 | Potency, µM (doses to about 46.1 µM), hits mostly cytotoxic | AID 904 | H1299 p53-null (neo) cells, 39C, ATPlite viability, 24 h; also: nearly all actives have a fitted effect of over 50% in size
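H1299 lung cancer cells, p53-null (H1299-neo) or expressing p53 A138V (H1299-p53A138V), were plated overnight at 37C, then exposed to compounds at up to 46 uM for 24 hr at 39C. Viability was read by ATP-based luminescence.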
p53null 32C kill = kills p53 null cells at the permissive temperature; Potency, µM (top dose mostly 46.1 µM), usual class: cytotoxic; hit rate 0.62% among 55,000; AID 903; H1299-neo p53 null cells, ATP luminescence, 24 h, 32C; also: nearly all actives have a fitted effect of over 55% in size
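H1299-neo (p53 null) cells, 600/well, treated 24 h at 32C with compound up to 46 uM; ATPlite luminescence viability, normalized to DMSO and 100 uM tamoxifen; AC50 by Hill fit.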
A number is an active result; 0 = inactive; ? = inconclusive; - = no result shown. Unless noted, calls follow the shape of the dose curve; as a rule, active = well fitted curve in the direction sought with a large enough effect; inconclusive = small, poorly fitted or top-dose-only effect, or another doubt; inactive = no such curve, though single readings can be large; an effect the other way counts as inactive or inconclusive.

SMILES | S16 viability | SKOV3 invasion | mTORC1 inh | PMP22 txn | p53null 39C tox | p53null 32C kill
CCOc1ccc(NC(=O)Cn2c(=O)cc(C)c3c(C)nn(C)c32)cc1 | ? | 0 | ? | 0 | 0 | 0
CCOc1cc(CNCCc2ccccc2)ccc1OCC(=O)NC(C)(C)C | - | - | - | - | 16µM | 0
Nc1c(C(=O)NCc2ccccc2)nnn1Cc1cccc(Br)c1 | ? | 0 | 0 | 3.03µM | 0 | 0
CCOc1ccc(NC(=O)CN(C)S(=O)(=O)c2ccc3[nH]c4c(c3c2)CCCC4)cc1 | ? | 0 | 0 | 17µM | 0 | 0
CC(=O)NCCC(=O)N[C@@H](CCC(N)=O)C(=O)N[C@@H](CO)C(=O)N[C@@H](CCC(N)=O)C(=O)N[C@@H](CCC(N)=O)C(=O)N[C@H](C(=O)N[C@@H](Cc1ccccc1)C(=O)N[C@]1(C)CCCCCCC=CCCC[C@@](C)(C(=O)N[C@@H](CCC(N)=O)C(=O)N[C@@H](CC(N)=O)C(N)=O)NC(=O)[C@H](CC(C)C)NC(=O)[C@H](CC(C)C)NC(=O)[C@@H](CCCNC(=N)N)NC(=O)[C@H](Cc2c[nH]c3ccccc23)NC(=O)[C@H](CC(C)C)NC(=O)[C@H](CC(N)=O)NC1=O)[C@H](C)O | - | 0 | - | - | - | -
O=C(NCc1ccccc1)[C@H](Cc1ccccc1)NC(=O)[C@@H]1O[C@@H]1C(=O)NCCc1ccc(O)cc1 | - | 0 | - | - | - | -
CCC(C)NC(=O)c1ccc2c(c1)nc1n2CCCCC1 (configuration not stated) | 0 | 0 | 0 | ? | 5µM | ?
CCC1=C[C@@H]2CN(C1)Cc1c([nH]c3ccccc13)[C@@](C(=O)OC)(c1cc3c(cc1OC)N(C)[C@@H]1[C@@](O)(C(=O)OC)[C@H](OC(C)=O)[C@]4(CC)C=CCN5CC[C@]31[C@@H]54)C2 | - | 0 | - | - | - | -
CCCCCOC(=O)Nc1nc(=O)n([C@@H]2O[C@H](C)[C@@H](O)C2O)cc1F (some centres not stated) | - | 0 | - | - | - | -
COc1ccc(S(=O)(=O)Nc2cccc(-c3ccc(N4CCC(C)CC4)nn3)c2)c(OC)c1 | - | 0 | 0 | - | 12.6µM | 12.6µM
COc1cccc(-c2oc3ccc(C)cc3c(=O)c2O)c1 | 0 | 0 | ? | ? | 22µM | ?
CN(C)c1ccc(C(=O)NCCCCCCC(=O)NO)cc1 | - | 0 | - | - | - | -
COCCCOc1cc(C[C@@H](C[C@H](N)[C@@H](O)C[C@H](C(=O)NCC(C)(C)C(N)=O)C(C)C)C(C)C)ccc1OC | - | 0 | - | - | - | -
COc1ccc(NC(=O)CSc2nc(-c3cccs3)cc(C(F)(F)F)n2)cc1OC | ? | 0 | 0 | 4.22µM | 0 | 0
Cc1cc(C)cc(NC(=O)c2cnn(-c3ccc(C)c(C)c3)c2C2CCNCC2)c1 | ? | 0 | 7.4µM | ? | 0 | 0
Cc1nnc(N2CCC(C(=O)N3CCCCC3)CC2)c2nn(-c3ccccc3)c(C)c12 | 0 | 0 | 0 | 0 | 0 | 0
CCN(CC)CCNC(=O)c1ccc2c(=O)n3nc(Nc4cccc(Cl)c4C)sc3nc2c1 | ? | ? | 0 | ? | 20µM | ?
COc1cc([C@@H]2c3cc4c(cc3[C@@H](O[C@@H]3O[C@@H]5CO[C@@H](C)O[C@@H]5[C@H](O)[C@@H]3O)[C@H]3COC(=O)[C@H]23)OCO4)cc(OC)c1O | - | 0 | - | - | - | -
COc1ccc(Cl)cc1S(=O)(=O)NCc1ccc2c(c1)CCN2C(=O)c1cccc(C)c1 | 14µM | 0 | ? | 11µM | ? | 0
CC1CCN(c2ccc(-c3cccc(NS(=O)(=O)c4ccc(Cl)s4)c3)nn2)CC1 | - | 0 | 0 | - | 10µM | 6.3µM
Clc1ccc(Nc2nnc(Cc3ccncc3)c3ccccc23)cc1 | - | 0 | - | - | - | -
Cc1ccc(CCNC(=O)c2ccc3c(c2)nc2n3CCCCC2)cc1 | 0 | 0 | 0 | 0 | ? | 0
CC1(C)C(=O)N(CC(=O)Nc2ccc(Br)cc2F)c2ccccc21 | 0 | 0 | 0 | 0 | 0 | 0
COc1ccc(CNC(=O)c2ccc3c(c2)nc2n3CCCCC2)cc1 | 0 | 0 | 0 | 0 | 0 | ?
C[C@]12CC[C@@H]3c4ccc(O)cc4C[C@@H](CCCCCCCCCS(=O)CCCC(F)(F)C(F)(F)F)[C@H]3[C@H]1CC[C@H]2O (some centres not stated) | - | 0 | - | - | - | -
Nc1ccccc1NC(=O)c1ccc(CNc2nccc(-c3cccnc3)n2)cc1 | - | 0 | - | - | - | -
COc1ccc(C)cc1NC(=O)Nc1cccc(-c2noc(C)n2)c1 | 0 | 0 | ? | ? | 0 | 0
CCSc1ccccc1C(=O)Nc1ccc(-c2nc3ccccc3s2)c(O)c1 | ? | 0 | 2.9µM | 0 | 0 | 0
Cc1cccc(OCCCSc2nc(-c3ccc(C(C)(C)C)cc3)nc3cc(=O)[nH]n23)c1C | 0 | 0 | 0 | 0 | 13µM | 0
